Experimental data: PMC7862700, “An all-to-all approach to the identification of sequence-specific readers for epigenetic DNA modifications on cytosine”

What was measured:
Test in all cases: DAPPL (digital affinity profiling via proximity ligation, sequencing); 10 mM Tris-HCl pH 7.5, 50 mM NaCl, 1 mM DTT, 4% glycerol, room temperature, 30 min; GST-TFs on glutathione beads, 16-mer random dsDNA library, 0.1% formaldehyde crosslink after washing; high values mean tight binding
Details in all cases: protein: recombinant; tags: N-terminal GST; dsDNA, one strand shown
[1] = target: T1, ERF (Homo sapiens, UniProt P50548 1-548)
T1 sequence: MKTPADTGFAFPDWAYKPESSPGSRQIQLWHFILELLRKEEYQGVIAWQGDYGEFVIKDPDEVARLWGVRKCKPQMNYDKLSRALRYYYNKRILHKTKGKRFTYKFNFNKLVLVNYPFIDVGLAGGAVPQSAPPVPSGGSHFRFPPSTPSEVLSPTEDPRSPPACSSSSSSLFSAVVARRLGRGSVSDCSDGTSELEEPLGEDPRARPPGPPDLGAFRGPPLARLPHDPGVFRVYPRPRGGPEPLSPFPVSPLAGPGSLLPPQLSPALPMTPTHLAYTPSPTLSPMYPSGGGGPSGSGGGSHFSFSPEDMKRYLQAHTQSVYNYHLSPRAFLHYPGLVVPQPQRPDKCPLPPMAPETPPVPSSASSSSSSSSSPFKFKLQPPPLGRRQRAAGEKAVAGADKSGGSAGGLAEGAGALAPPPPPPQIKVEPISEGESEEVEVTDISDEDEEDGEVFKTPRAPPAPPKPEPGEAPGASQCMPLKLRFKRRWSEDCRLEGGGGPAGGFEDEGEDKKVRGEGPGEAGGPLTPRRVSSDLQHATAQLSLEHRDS
Outline: (§1)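 Binding signal is each hexamer's read frequency for a factor divided by its frequency in the tag-only sample. The factors were GST-fused human transcription factors from yeast, captured on glutathione beads, DNA-barcoded and pooled with that sample. Pools were incubated with 200 nmole of a random double-stranded 16-mer DNA library in Tris/NaCl/DTT/glycerol buffer at room temperature for 30 min, then washed, crosslinked with 0.1% formaldehyde, proximity-ligated with BsaI/T4 ligase (1 h, 37 °C), PCR-amplified and sequenced on an Illumina NextSeq500.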

[2] = target: T2, ETV3L (Homo sapiens, UniProt Q6ZN32 1-361)
T2 sequence: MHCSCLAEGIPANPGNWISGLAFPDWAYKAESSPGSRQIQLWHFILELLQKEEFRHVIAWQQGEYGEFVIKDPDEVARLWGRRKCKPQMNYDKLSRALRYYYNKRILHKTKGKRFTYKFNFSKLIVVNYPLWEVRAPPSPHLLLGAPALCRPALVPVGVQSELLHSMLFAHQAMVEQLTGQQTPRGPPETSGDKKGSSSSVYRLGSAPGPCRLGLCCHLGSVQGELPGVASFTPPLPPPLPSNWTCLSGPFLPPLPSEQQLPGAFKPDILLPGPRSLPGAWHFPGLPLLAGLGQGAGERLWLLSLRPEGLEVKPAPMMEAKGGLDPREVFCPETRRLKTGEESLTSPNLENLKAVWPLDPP
Outline: as §1

[3] = target: T3, ETS2 (Homo sapiens, UniProt P15036 1-469)
T3 sequence: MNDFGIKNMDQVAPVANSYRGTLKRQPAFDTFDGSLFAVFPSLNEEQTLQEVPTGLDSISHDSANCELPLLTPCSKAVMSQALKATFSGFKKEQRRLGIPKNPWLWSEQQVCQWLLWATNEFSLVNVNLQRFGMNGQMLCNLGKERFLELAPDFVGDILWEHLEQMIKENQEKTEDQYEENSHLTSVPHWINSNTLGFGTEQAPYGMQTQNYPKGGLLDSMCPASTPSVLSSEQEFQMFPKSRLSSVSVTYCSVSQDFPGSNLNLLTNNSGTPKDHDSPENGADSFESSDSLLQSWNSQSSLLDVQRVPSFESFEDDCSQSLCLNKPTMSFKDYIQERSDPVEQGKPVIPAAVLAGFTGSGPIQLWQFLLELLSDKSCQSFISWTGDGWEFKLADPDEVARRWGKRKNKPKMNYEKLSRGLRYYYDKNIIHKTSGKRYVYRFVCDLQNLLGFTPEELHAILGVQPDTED
Outline: as §1

[4] = target: T4, SPDEF (Homo sapiens, UniProt O95238 1-335)
T4 sequence: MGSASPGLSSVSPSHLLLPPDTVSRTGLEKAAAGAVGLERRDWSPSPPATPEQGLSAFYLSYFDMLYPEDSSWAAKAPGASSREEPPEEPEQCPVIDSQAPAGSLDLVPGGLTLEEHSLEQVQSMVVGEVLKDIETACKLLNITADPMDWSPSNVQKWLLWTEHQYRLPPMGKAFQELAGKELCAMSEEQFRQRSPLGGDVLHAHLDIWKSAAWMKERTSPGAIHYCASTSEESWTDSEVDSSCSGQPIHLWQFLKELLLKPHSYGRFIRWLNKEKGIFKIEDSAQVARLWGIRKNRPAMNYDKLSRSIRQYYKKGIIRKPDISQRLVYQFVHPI
Outline: as §1

[5] = target: T5, ETV7 (Homo sapiens, UniProt Q9Y603 1-341)
T5 sequence: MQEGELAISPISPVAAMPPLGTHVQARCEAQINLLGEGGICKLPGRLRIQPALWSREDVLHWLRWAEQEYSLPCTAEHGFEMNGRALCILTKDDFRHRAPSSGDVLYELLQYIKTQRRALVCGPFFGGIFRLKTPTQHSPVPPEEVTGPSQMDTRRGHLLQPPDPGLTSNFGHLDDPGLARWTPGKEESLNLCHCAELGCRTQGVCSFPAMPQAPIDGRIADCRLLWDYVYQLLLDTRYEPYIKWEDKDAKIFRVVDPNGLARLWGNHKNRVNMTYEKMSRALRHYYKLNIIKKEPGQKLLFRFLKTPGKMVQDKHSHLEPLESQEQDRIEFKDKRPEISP
Outline: as §1

[6] = target: T6, ELF5 (Homo sapiens, UniProt Q9UKW6-2 1-255)
T6 sequence: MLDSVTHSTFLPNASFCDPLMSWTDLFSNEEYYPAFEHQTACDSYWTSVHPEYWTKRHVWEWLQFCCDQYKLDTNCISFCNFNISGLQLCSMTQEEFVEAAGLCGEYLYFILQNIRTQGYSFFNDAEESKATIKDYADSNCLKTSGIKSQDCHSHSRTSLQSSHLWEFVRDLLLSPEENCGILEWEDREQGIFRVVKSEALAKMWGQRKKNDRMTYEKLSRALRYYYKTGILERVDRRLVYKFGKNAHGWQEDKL
Outline: as §1

[7] = target: T7, ETV3 (Homo sapiens, UniProt P41162-2 1-143)
T7 sequence: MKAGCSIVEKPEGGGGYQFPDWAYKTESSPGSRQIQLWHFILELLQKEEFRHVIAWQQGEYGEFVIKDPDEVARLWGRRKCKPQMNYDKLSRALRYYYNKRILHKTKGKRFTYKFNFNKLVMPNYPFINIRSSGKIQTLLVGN
Outline: as §1

[8] = target: ETV6 (Homo sapiens, UniProt P41212 1-452)
Outline: as §1

Sequence of ETV6 (P41212 whole entry): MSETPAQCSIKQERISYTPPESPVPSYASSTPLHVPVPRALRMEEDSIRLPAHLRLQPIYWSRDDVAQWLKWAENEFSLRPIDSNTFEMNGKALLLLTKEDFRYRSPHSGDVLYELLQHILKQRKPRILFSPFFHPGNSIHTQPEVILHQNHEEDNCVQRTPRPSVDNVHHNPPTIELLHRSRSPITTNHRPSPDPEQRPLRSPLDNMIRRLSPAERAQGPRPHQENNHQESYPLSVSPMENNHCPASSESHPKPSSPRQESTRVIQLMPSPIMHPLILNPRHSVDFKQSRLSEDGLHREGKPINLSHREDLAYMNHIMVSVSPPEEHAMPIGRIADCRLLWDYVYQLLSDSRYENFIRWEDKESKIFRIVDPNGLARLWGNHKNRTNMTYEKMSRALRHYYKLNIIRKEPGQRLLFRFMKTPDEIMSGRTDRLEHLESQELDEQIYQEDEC

Sequence	binding signal [1]	binding signal [2]	binding signal [3]	binding signal [4]	binding signal [5]	binding signal [6]	binding signal [7]	binding signal [8]
ATTGCG	1.35 fold enrichment (6-mer frequency, TF over GST control)	1.29 fold enrichment (6-mer frequency, TF over GST control)	1.27 fold enrichment (6-mer frequency, TF over GST control)	1.09 fold enrichment (6-mer frequency, TF over GST control)	1.17 fold enrichment (6-mer frequency, TF over GST control)	1.21 fold enrichment (6-mer frequency, TF over GST control)	1.16 fold enrichment (6-mer frequency, TF over GST control)	1.27 fold enrichment (6-mer frequency, TF over GST control)
CCCTTC	1.25 fold enrichment (6-mer frequency, TF over GST control)	1.44 fold enrichment (6-mer frequency, TF over GST control)	1.37 fold enrichment (6-mer frequency, TF over GST control)	1.38 fold enrichment (6-mer frequency, TF over GST control)	1.43 fold enrichment (6-mer frequency, TF over GST control)	1.62 fold enrichment (6-mer frequency, TF over GST control)	1.34 fold enrichment (6-mer frequency, TF over GST control)	1.5 fold enrichment (6-mer frequency, TF over GST control)
TTAATA	1.24 fold enrichment (6-mer frequency, TF over GST control)	1.28 fold enrichment (6-mer frequency, TF over GST control)	1.21 fold enrichment (6-mer frequency, TF over GST control)	1.14 fold enrichment (6-mer frequency, TF over GST control)	1.23 fold enrichment (6-mer frequency, TF over GST control)	1.12 fold enrichment (6-mer frequency, TF over GST control)	1.09 fold enrichment (6-mer frequency, TF over GST control)	1.15 fold enrichment (6-mer frequency, TF over GST control)
GCATTT	1.31 fold enrichment (6-mer frequency, TF over GST control)	1.35 fold enrichment (6-mer frequency, TF over GST control)	1.34 fold enrichment (6-mer frequency, TF over GST control)	1.36 fold enrichment (6-mer frequency, TF over GST control)	1.31 fold enrichment (6-mer frequency, TF over GST control)	1.4 fold enrichment (6-mer frequency, TF over GST control)	1.36 fold enrichment (6-mer frequency, TF over GST control)	1.39 fold enrichment (6-mer frequency, TF over GST control)
TAATTG	1.35 fold enrichment (6-mer frequency, TF over GST control)	1.37 fold enrichment (6-mer frequency, TF over GST control)	1.42 fold enrichment (6-mer frequency, TF over GST control)	1.22 fold enrichment (6-mer frequency, TF over GST control)	1.44 fold enrichment (6-mer frequency, TF over GST control)	1.37 fold enrichment (6-mer frequency, TF over GST control)	1.34 fold enrichment (6-mer frequency, TF over GST control)	1.42 fold enrichment (6-mer frequency, TF over GST control)
TAGCCC	1.18 fold enrichment (6-mer frequency, TF over GST control)	1.11 fold enrichment (6-mer frequency, TF over GST control)	1.14 fold enrichment (6-mer frequency, TF over GST control)	1.3 fold enrichment (6-mer frequency, TF over GST control)	1.05 fold enrichment (6-mer frequency, TF over GST control)	1.07 fold enrichment (6-mer frequency, TF over GST control)	1.24 fold enrichment (6-mer frequency, TF over GST control)	1.04 fold enrichment (6-mer frequency, TF over GST control)
TGGGAT	1.05 fold enrichment (6-mer frequency, TF over GST control)	1.15 fold enrichment (6-mer frequency, TF over GST control)	1.17 fold enrichment (6-mer frequency, TF over GST control)	1.17 fold enrichment (6-mer frequency, TF over GST control)	1.15 fold enrichment (6-mer frequency, TF over GST control)	1.2 fold enrichment (6-mer frequency, TF over GST control)	1.18 fold enrichment (6-mer frequency, TF over GST control)	1.23 fold enrichment (6-mer frequency, TF over GST control)
AACATT	1.33 fold enrichment (6-mer frequency, TF over GST control)	1.34 fold enrichment (6-mer frequency, TF over GST control)	1.29 fold enrichment (6-mer frequency, TF over GST control)	1.16 fold enrichment (6-mer frequency, TF over GST control)	1.36 fold enrichment (6-mer frequency, TF over GST control)	1.3 fold enrichment (6-mer frequency, TF over GST control)	1.32 fold enrichment (6-mer frequency, TF over GST control)	1.39 fold enrichment (6-mer frequency, TF over GST control)
TCTAGT	1.25 fold enrichment (6-mer frequency, TF over GST control)	1.05 fold enrichment (6-mer frequency, TF over GST control)	1.17 fold enrichment (6-mer frequency, TF over GST control)	1.06 fold enrichment (6-mer frequency, TF over GST control)	1.1 fold enrichment (6-mer frequency, TF over GST control)	1.04 fold enrichment (6-mer frequency, TF over GST control)	1.08 fold enrichment (6-mer frequency, TF over GST control)	1.12 fold enrichment (6-mer frequency, TF over GST control)
CGATCT	1.17 fold enrichment (6-mer frequency, TF over GST control)	1.32 fold enrichment (6-mer frequency, TF over GST control)	1.32 fold enrichment (6-mer frequency, TF over GST control)	1.25 fold enrichment (6-mer frequency, TF over GST control)	1.42 fold enrichment (6-mer frequency, TF over GST control)	1.27 fold enrichment (6-mer frequency, TF over GST control)	1.24 fold enrichment (6-mer frequency, TF over GST control)	1.2 fold enrichment (6-mer frequency, TF over GST control)
ACTCGT	1.25 fold enrichment (6-mer frequency, TF over GST control)	1.26 fold enrichment (6-mer frequency, TF over GST control)	1.27 fold enrichment (6-mer frequency, TF over GST control)	1.14 fold enrichment (6-mer frequency, TF over GST control)	1.26 fold enrichment (6-mer frequency, TF over GST control)	1.24 fold enrichment (6-mer frequency, TF over GST control)	1.21 fold enrichment (6-mer frequency, TF over GST control)	1.16 fold enrichment (6-mer frequency, TF over GST control)
ACTTTA	1.12 fold enrichment (6-mer frequency, TF over GST control)	1.26 fold enrichment (6-mer frequency, TF over GST control)	1.25 fold enrichment (6-mer frequency, TF over GST control)	1.08 fold enrichment (6-mer frequency, TF over GST control)	1.29 fold enrichment (6-mer frequency, TF over GST control)	1.15 fold enrichment (6-mer frequency, TF over GST control)	1.19 fold enrichment (6-mer frequency, TF over GST control)	1.18 fold enrichment (6-mer frequency, TF over GST control)
CTTCCA	1.55 fold enrichment (6-mer frequency, TF over GST control)	1.52 fold enrichment (6-mer frequency, TF over GST control)	1.45 fold enrichment (6-mer frequency, TF over GST control)	1.45 fold enrichment (6-mer frequency, TF over GST control)	1.36 fold enrichment (6-mer frequency, TF over GST control)	1.64 fold enrichment (6-mer frequency, TF over GST control)	1.41 fold enrichment (6-mer frequency, TF over GST control)	1.76 fold enrichment (6-mer frequency, TF over GST control)
TGGCTA	1.33 fold enrichment (6-mer frequency, TF over GST control)	1.21 fold enrichment (6-mer frequency, TF over GST control)	1.16 fold enrichment (6-mer frequency, TF over GST control)	1.28 fold enrichment (6-mer frequency, TF over GST control)	1.29 fold enrichment (6-mer frequency, TF over GST control)	1.14 fold enrichment (6-mer frequency, TF over GST control)	1.18 fold enrichment (6-mer frequency, TF over GST control)	1.28 fold enrichment (6-mer frequency, TF over GST control)
GTATAT	1.11 fold enrichment (6-mer frequency, TF over GST control)	1.16 fold enrichment (6-mer frequency, TF over GST control)	1.14 fold enrichment (6-mer frequency, TF over GST control)	1.37 fold enrichment (6-mer frequency, TF over GST control)	1.13 fold enrichment (6-mer frequency, TF over GST control)	1.15 fold enrichment (6-mer frequency, TF over GST control)	1.25 fold enrichment (6-mer frequency, TF over GST control)	1.09 fold enrichment (6-mer frequency, TF over GST control)
